# A selection: hits, their analogues and other compounds. The true share with any hit is near 5.7%.
# rCAG RNA binder – binders of r(CAG) RNA repeats, primary screen, biochemical, fluorescence | r(CAG) RNA repeat, TO-PRO-1 dye displacement fluorescence | inhibition, % at 3 µM | hit rate 1.3% among 370,000;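 active = inhibition above the plate cutoff, the mean of all test compounds on that plate plus 3 SD, cut at about 35% in these data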;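 note: 0% = DMSO alone and 100% = 100 µM mitoxantrone as full dye displacement; higher means more dye released from RNA so lower well fluorescence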
# FAS TE block – FAS thioesterase domain inhibitors, primary screen, biochemical, fluorescence intensity, uHTS; inhibition, % at 15 µM; Fatty acid synthase (Homo sapiens), P49327; AID 602261, 2012; recombinant FAS-TE, OMFH fluorogenic substrate, fluorescence endpoint; hit rate 0.67% among 360,000;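 active = compounds whose normalised, plate-corrected inhibition of enzyme fluorescence in the single-dose primary screen is 50% or more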;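 note: 0% = DMSO with enzyme and 100% = substrate without enzyme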
# GRIN3A LBD mod – binders of NR3A ligand-binding domain, primary screen, biophysical, differential scanning fluorimetry, uHTS. NR3A LBD differential scanning fluorimetry, Tm shift; 0% = protein alone, 100% = glycine-bound protein. Tm shift relative to glycine control, % at 25 µM. hit rate 2.5% among 340,000;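 active = melting temperature shift of at least 10% of the positive control shift, at one fixed dose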
# MPTP inh – mitochondrial permeability transition pore inhibitors, primary screen, biochemical, isolated mouse mitochondria, absorbance. Ca2+ swelling absorbance, 30 min. inhibition, % at 10 µM. hit rate 1.4% among 360,000. AID 602449, 2012;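 active = inhibition of 50% or more, scaled per plate between neutral and stimulator controls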;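 note: 0% = DMSO wells given calcium and 100% = 1 mM EGTA wells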
# Myeloid diff MLP – induction of myeloid progenitor differentiation, primary screen, cell-based, flow cytometry, MLPCN library. ER-HoxA9 myeloid progenitors, lysozyme-GFP differentiation. calls only at 10 µM. hit rate 1% among 360,000. AID 624256, 2012;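 active = normalized GFP-positive differentiation at or above the plate's own cutoff, the solvent-only control mean plus 3 SD; inconclusive = no clear call, values can overlap the other calls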;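 note: cells exposed to compound for four days before flow analysis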
# FAS-TE conf – FAS thioesterase domain inhibitors, confirmation, biochemical, fluorescence intensity, single concentration; AID 624325, 2012; hit rate 45% among 2,300; shares compounds with FAS TE block; inhibition, % at 15 µM; recombinant FAS-TE, OMFH fluorogenic substrate;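 active = compounds inhibiting the enzyme by at least 50% at 15 µM in any one of the replicates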;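 note: 0% = enzyme with DMSO only and 100% = wells lacking enzyme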
# The depositor's hits bear a star; i = inactive; ? = inconclusive; nt = no result given; + = active, no number.
SMILES,rCAG RNA binder,FAS TE block,GRIN3A LBD mod,MPTP inh,Myeloid diff MLP,FAS-TE conf
CC(=O)O[C@H]1C(=O)[C@]2(C)[C@H]([C@H](OC(=O)c3ccccc3)[C@]3(O)C[C@H](OC(=O)[C@H](O)[C@@H](NC(=O)c4ccccc4)c4ccccc4)C(C)=C1C3(C)C)[C@]1(OC(C)=O)CO[C@@H]1C[C@@H]2O,10.8,1.3,-6.2,0.2,?,nt
Cc1c(C)c2ccc(OCC(=O)N[C@@H](Cc3c[nH]c4ccccc34)C(=O)O)cc2oc1=O,18.2,-1.2,-1.1,-0.1,i,nt
Cc1cc(C)cc(NC(=O)C2CCCN2/C=C/C(=O)C(F)(F)F)c1 (stereo not drawn),1.1,0.7,12.5*,0.9,i,nt
O=C(CCC(=O)c1ccc(Oc2ccccc2)cc1)Nc1cccc(Cl)c1,1.2,0.7,1.9,5.5,i,nt
COC(=O)[C@]12C[C@H](CC(=O)NCCCCc3ccccc3)C(=O)N(Cc3ccco3)C1=C[C@H](C(C)(C)C)O[C@@H]2C,-0.1,nt,nt,nt,nt,nt
CCOC(=O)[C@@H]1[C@H]2COc3ccc(Br)cc3[C@H]2N2C(=O)N(c3ccc(C)cc3)C(=O)[C@]12C,3.1,60.0*,-3.6,-0.7,i,26.2
Cc1ccc(S(=O)(=O)/C(C#N)=C/c2c(N3CCN(Cc4ccccc4)CC3)nc3ccccn3c2=O)cc1,9.0,81.4*,-5.7,0.7,i,7.5
C=C1CC(COc2ccc3c(C)c(Cl)c(=O)oc3c2)(c2ccccc2)OC1=O (stereo not drawn),11.4,52.8*,0.0,0.8,nt,46.2*
C[C@@H]1CCCCO[C@H](CN(C)S(=O)(=O)c2ccc(F)cc2)[C@@H](C)CN([C@H](C)CO)C(=O)c2cc(NC(=O)Nc3ccc(C(F)(F)F)cc3)ccc2O1,18.7,74.2*,nt,-0.1,i,7.5
COc1ccc(C(=O)COC(=O)c2cc(S(=O)(=O)N3CCCCC3)ccc2N2CCOCC2)c(OC)c1,4.6,73.1*,2.2,-1.5,i,3.4
CCn1cc(C(=O)NCc2ccc(Cl)cc2)c(=O)c2cc(S(=O)(=O)N(C)C)ccc21,-3.5,64.1*,-24.0,-0.5,i,76.6*
CCn1c(C)c(C(C)=O)c(N2CCN(c3cccc(Cl)c3)CC2)nc1=S,0.1,8.7,-0.9,-1.7,i,nt
CCOC(=O)c1ccc(Oc2cn[nH]c2-c2ccc(OCC(=O)NN)cc2O)cc1,15.6,-146.8,1.2,0.1,i,nt
Cc1cc(C)n2nc(C(=O)OCC(=O)N(C)C3CCS(=O)(=O)C3)nc2n1 (stereo not drawn),2.5,-5.4,1.7,1.2,i,nt
COc1ccc(C(=O)COC(=O)c2cc([N+](=O)[O-])ccc2N2CCOCC2)c(OC)c1,7.4,74.6*,-0.6,0.0,nt,75.3*
CC(CCc1ccccc1)NC(=O)C(=O)Nc1ccccc1 (stereo not drawn),-1.0,-11.2,0.1,-2.4,i,nt
COc1ccc(C2CC(C(C)(C)C)=NN2c2ccc(S(N)(=O)=O)cc2)cc1 (stereo not drawn),3.9,17.0,-5.1,3.1,i,nt
CC1(C(=O)Nc2ccc3c(c2)OCCO3)CSCC(=O)N1CC(F)(F)F (stereo not drawn),2.9,nt,nt,-1.4,i,nt
COc1ccc([N+](=O)[O-])cc1/C=N/NC(=O)/C(=C\c1cccs1)NC(=O)c1ccccc1,24.4,79.4*,-2.2,-0.2,i,65.7*
Cc1ccc(NC(=O)c2cc([N+](=O)[O-])ccc2N2CCOCC2)cc1C,2.0,73.9*,2.0,-1.5,i,77.6*
O=C(NCC(c1ccco1)N1CCCC1)c1cccc(S(=O)(=O)N2CCOCC2)c1 (stereo not drawn),8.2,-7.7,1.9,-0.1,i,nt
Cc1cccc(-c2cccc3c4c([nH]c23)[C@@H]2C[C@H](N(C)C(=O)c3ccccc3F)[C@H]([C@H](C)O)CN2CC4)c1,13.0,nt,nt,nt,nt,nt
CC(C)CNC(=O)COC(=O)c1ccc2c(c1)C(=O)N(Cc1ccco1)C2=O,-0.4,1.4,3.6,0.3,i,nt
O=C(Nc1ccc(Cl)cc1)C(Cl)C(=O)c1ccccc1 (stereo not drawn),5.6,77.0*,-3.0,6.3,i,86.9*
O=C(c1ccccc1)N(C(=O)c1ccccc1)c1ncnc2c1C(c1ccccc1)c1c(ccc3ccccc13)O2 (stereo not drawn),4.8,62.2*,-3.3,1.8,i,9.4
SMILES,rCAG RNA binder,FAS TE block,GRIN3A LBD mod,MPTP inh,Myeloid diff MLP,FAS-TE conf
CCN(CC(=O)NCc1cccs1)S(=O)(=O)c1ccc([N+](=O)[O-])cc1,-0.8,51.5*,0.4,0.5,i,52.4*
Cc1ccc([N+](=O)[O-])cc1NC(=O)c1ccccc1,-2.6,15.6,0.2,-1.1,i,nt
Cc1ccc(-c2ccc([C@H]3[C@@H]4C=CCC[C@@]4(C)C(=O)N3Cc3ccccc3)c(F)c2)cc1,5.2,28.5,2.6,0.5,i,nt
O=S(=O)(c1ccc(Cl)cc1)N1CCN=C1SCc1cccc(Cl)c1,2.2,51.3*,-2.7,5.7,i,14.3
COC(=O)[C@H]1C[C@@]2(n3ccc4ccccc43)c3ccccc3N(S(=O)(=O)c3ccccc3)[C@H]2N1,3.9,nt,nt,nt,nt,nt
O=C(CNc1ccccc1)N/N=C/c1cc([N+](=O)[O-])ccc1N1CCCC1,12.2,52.3*,1.7,0.6,i,28.7
COc1ccc(S(=O)(=O)N(C)C[C@@H]2OCCCC[C@@H](C)Oc3ccc(NS(=O)(=O)c4cccs4)cc3C(=O)N([C@H](C)CO)C[C@@H]2C)cc1,13.0,67.0*,nt,1.2,i,15.0
COC1=C[C@H](C(=O)NCc2ccc(Br)cc2)C(C)C(c2ccccc2)CC1=O (stereo partly drawn),5.3,nt,nt,nt,nt,nt
N#Cc1ccc(NC(=O)OC2CCC23CCC(c2ccccc2)CC3)cc1 (stereo not drawn),7.0,nt,nt,nt,nt,nt
COC(=O)c1ccc(CSc2nc(C(F)F)cc(C)c2C#N)o1,-2.2,53.0*,-0.6,4.2,i,42.8*
CCOC(=O)c1cc2nc(Nc3ccc(OC)cc3)sc2s1,15.5,-11.7,15.0*,-4.0,+,nt
Cc1ccc(S(=O)(=O)N2[C@H](c3ccccc3)CC(=O)[C@@H]3CN(S(=O)(=O)c4ccccc4)[C@H](c4ccccc4)C[C@@H]32)cc1,9.5,83.4*,nt,0.5,i,28.1
CCn1c(=S)sc2c(=O)n(CC(=O)Nc3ccc(C(C)=O)cc3)c(C)nc21,3.3,10.2,-7.2,0.6,i,nt
Cc1ccc(S(=O)(=O)/C(C#N)=C/c2c(N3CCCCC3)nc3ccccn3c2=O)cc1,-1.9,62.3*,-0.1,6.1,i,36.2
CCOC(=O)[C@H]1[C@H]2COc3ccc(Br)cc3[C@@H]2N2C(=O)c3ccc(Cl)cc3NC(=O)[C@@]12C,5.8,78.4*,-7.1,0.2,i,28.5
Cc1ccc(OCC(=O)Nc2ccc([N+](=O)[O-])cc2)cc1,0.0,-5.4,-7.7,2.9,i,nt

# Screens (PubChem)
